Measurements as given in PubChem BioAssay (NCI).
The panel holds about 83,000 compounds, 20% with a hit somewhere; the sample as a whole holds those more often.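 Step 1: grow cells in 96-well plates. Step 2: add test compound at a single concentration. Step 3: incubate 48 h. Step 4: record percent growth.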 A number with no mark means an inactive call. How the source made its calls: active means growth percent below 10; inactive means the rest.

System: OVCAR-5 ovarian
Assay: NCI-60 one-dose screen, 48 h (100 = growth as untreated, 0 = no growth, -100 = all killed)
Settings: 10 µM unless noted

SMILES | growth
COc1cc(-c2cc3ncccc3c3nc(OCCN(C)C)c4cccnc4c23)cc(OC)c1OC | 44.8%
CN(C)CCCC1(c2ccc(F)cc2)OCc2cc(-c3ccc(C(F)(F)F)nc3)ccc21 (stereo not drawn) | 85.5%
Cn1cc(-c2csc(-c3cn(CCNC(=O)OC(C)(C)C)c4ccccc34)n2)c2cccnc21 | 115%
N#CC1=C(N)Oc2c(c(N)nn2-c2ccccc2)C1c1ccc(Cl)cc1Cl (stereo not drawn) | 98.2%
CCN1CCN(C(=O)[C@]23CC[C@@H](C)[C@H](C)[C@H]2C2=CC[C@@H]4[C@@]5(C)C/C(=C/c6cccc(OC)c6OC)C(=O)C(C)(C)[C@@H]5CC[C@@]4(C)[C@]2(C)CC3)CC1 | 67.8%
Cc1csc(Nc2nc(-c3ccc(Cl)cc3)nc(C(Cl)(Cl)Cl)n2)n1 | 99%
COc1ccc(/C=C(\C#N)c2cc3ccccc3n2S(C)(=O)=O)cc1 | 99.3%
Cc1cc(Cl)c2c(N(C)C)cccc2n1 | 119%
O=C1c2ccccc2NC(c2cn(-c3ccccc3)nc2-c2cccs2)N1Cc1ccccc1 (stereo not drawn) | 90%
COCCNC1=C(Cl)C(=O)c2ccccc2C1=O | 107%
Oc1ccc(Nc2ccccc2)cc1 | 123%
COC(=O)[C@]12CC[C@@H](C)[C@H](C)[C@@H]1C1=CC[C@@H]3[C@@]4(C)C[C@@H](OC(C)=O)[C@H](OC(C)=O)[C@@](C)(COC(C)=O)[C@@H]4[C@H](O)C[C@@]3(C)[C@]1(C)CC2 | 34.6%
Cc1c(C)c2c(c(C)c1NC(=O)CCCCCCC(=O)O)CCC(C)(CCCC(C)CCCC(C)CCCC(C)C)O2 (stereo not drawn) | 121%
